# The supplement of paper PMC8728848
# The sample as a whole holds a higher share of the strongest signals than the screen did.
# B1: DC-ASPGR (Homo sapiens), CLC10_HUMAN (protein)
# chain: LDQNSKFQRDLVTLRTDFSNFTSNTVAEIQALTSQGSSLEETIASLKAEVEGFKQERQAVHSEMLLRVQQLVQDLKKLTCQVATLNNNASTEGTCCPVNWVEHQDSCYWFSHSGMSWAEAEKYCQLKNAHLVVINSREEQNFVQKYLGSAYTWMGLSDPEGAWKWVDGTDYATGFQNWKPGQPDDWQGHGLGGGEDCAHFHPDGRWNDDVCQRPYHWVCEAGLGQTSQESHVEPKSCDKTHTCPPCPAPELLGGPSVFLFPPKPKDTLMISRTPEVTCVVVDVSHEDPEVKFNWYVDGVEVHNAKTKPREEQFNSTYRVVSVLTVLHQDWLNGKEYKCKVSNKGLPSSIEKTISKAKGQPREPQVYTLPPSQEEMTKNQVSLTCLVKGFYPSDIAVEWESNGQPENNYKTTPPVLDSDGSFFLYSRLTVDKSRWQEGNVFSCSVMHEALHNHYTQK
# B2: CLEC-1 (Homo sapiens), Q9NZH3 (protein)
# chain: MQAKYSSTRDMLDDDGDTTMSLHSQASATTRHPEPRRTEHRAPSSTWRPVALTLLTLCLVLLIGLAAWGLLFFQYYQLSNTGQDTISQMEERLGNTSQELQSLQVQNIKLAGSLQHVAEKLCRELYNKAGAHRCSPCTEQWKWHGDNCYQFYKDSKSWEDCKYFCLSENSTMLKINKQEDLEFAASQSYSEFFYSYWTGLLRPDSGKAWLWMDGTPFTSELFHIIIDVTSPRSRDCVAILNGMIFSKDCKELKRCVCERRAGMVKPESLHVPPETLGEGD
# Tests used:
# Test in all cases: glycan array binding signal (z-score within array); higher = stronger binding
# Conditions in all cases: glycan notation: IUPAC condensed, linker removed
# [1] = biological target: Fuc(a1-2)Gal(b1-3)GlcNAc(b1-2)Man(a1-3)[Fuc(a1-2)Gal(b1-3)GlcNAc(b1-2)Man(a1-6)]Man(b1-4)GlcNAc(b1-4)GlcNAc
# Outline: (§1)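 Glycan array data came from 3228 arrays in the Consortium for Functional Glycomics database, and only arrays with an available protein sequence were kept. Glycan names were put into IUPAC-condensed notation, and columns mapping to the same glycan were averaged. The binding signal is a within-array Z-score, averaged across arrays of one protein sequence run at different concentrations or buffers and across linkers. A negative Z-score can be read as non-binding.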
# Fuc(a1-2)Gal(b1-4)Glc = biological target: Fuc(a1-2)Gal(b1-4)Glc
# Outline: as §1
# Fuc(a1-2)Gal(b1-4)GlcNAc = biological target: Fuc(a1-2)Gal(b1-4)GlcNAc
# Outline: as §1
# [2] = biological target: Fuc(a1-2)Gal(b1-4)GlcNAc6S
# Outline: as §1
# Fuc(a1-2)[Gal(a1-3)]Gal = biological target: Fuc(a1-2)[Gal(a1-3)]Gal
# Outline: as §1
# [3] = biological target: Fuc(a1-2)[Gal(a1-3)]Gal(b1-4)Glc
# Outline: as §1
# [4] = biological target: Fuc(a1-2)[Gal(a1-3)]Gal(b1-4)GlcNAc(b1-2)Man(a1-3)[Fuc(a1-2)[Gal(a1-3)]Gal(b1-4)GlcNAc(b1-2)Man(a1-6)]Man(b1-4)GlcNAc(b1-4)GlcNAc
# Outline: as §1
# [5] = biological target: Fuc(a1-2)[GalNAc(b1-3)]Gal
# Outline: as §1
# Fuc(a1-3)GlcNAc = biological target: Fuc(a1-3)GlcNAc
# Outline: as §1
# [6] = biological target: Fuc(a1-3)[Gal(b1-4)]GlcNAc
# Outline: as §1
# [7] = biological target: Fuc(a1-3)[GalNAc(b1-4)]GlcNAc
# Outline: as §1
# Fuc(b1-3)GlcNAc = biological target: Fuc(b1-3)GlcNAc
# Outline: as §1
# Gal(a1-2)Gal = biological target: Gal(a1-2)Gal
# Outline: as §1
# [8] = biological target: Gal(b1-3)[Fuc(a1-4)]GlcNAc(b1-2)Man(a1-3)[Gal(b1-3)[Fuc(a1-4)]GlcNAc(b1-2)Man(a1-6)]Man(b1-4)GlcNAc(b1-4)[Fuc(a1-6)]GlcNAc
# Outline: as §1
# [9] = biological target: Gal(b1-4)GlcNAc(b1-3)Gal(b1-4)[Fuc(a1-3)]GlcNAc(b1-3)Gal(b1-4)[Fuc(a1-3)]GlcNAc
# Outline: as §1
# [10] = biological target: Gal(b1-4)GlcNAc(b1-6)Gal(b1-4)GlcNAc(b1-6)GalNAc
# Outline: as §1
# [11] = biological target: Gal(b1-4)GlcNAc(b1-6)GalNAc
# Outline: as §1
# [12] = biological target: Gal(b1-4)GlcNAc(b1-6)[Gal(b1-3)]GalNAc
# Outline: as §1
# Gal3S(b1-3)GalNAc = biological target: Gal3S(b1-3)GalNAc
# Outline: as §1
# Gal3S6S(b1-4)GlcNAc6S = biological target: Gal3S6S(b1-4)GlcNAc6S
# Outline: as §1
# GalNAc(b1-4)GlcNAc = biological target: GalNAc(b1-4)GlcNAc
# Outline: as §1
# Glc(a1-4)Glc = biological target: Glc(a1-4)Glc
# Outline: as §1
# Glc(b1-4)Glc = biological target: Glc(b1-4)Glc
# Outline: as §1
# GlcA(b1-3)Gal = biological target: GlcA(b1-3)Gal
# Outline: as §1
# [13] = biological target: GlcNAc(a1-4)Gal(b1-4)GlcNAc(b1-3)Gal(b1-4)GlcNAc
# Outline: as §1
# GlcNAc(b1-3)GalNAc = biological target: GlcNAc(b1-3)GalNAc
# Outline: as §1
# GlcNAc(b1-6)GalNAc = biological target: GlcNAc(b1-6)GalNAc
# Outline: as §1
# [14] = biological target: Neu5Ac(a2-3)Gal6S(b1-4)GlcNAc
# Outline: as §1
# [15] = biological target: Neu5Ac(a2-6)Gal(b1-4)GlcNAc
# Outline: as §1
# [16] = biological target: Neu5Ac(a2-8)Neu5Ac(a2-8)Neu5Ac(a2-3)Gal(b1-4)Glc
# Outline: as §1
# [17] = biological target: Fuc(a1-2)[Gal(a1-4)]Gal(b1-4)GlcNAc
# Outline: as §1
# [18] = biological target: Fuc(a1-3)[Gal(b1-4)]GlcNAc(b1-4)Gal(b1-4)[Fuc(a1-3)]GlcNAc(b1-4)Gal(b1-4)[Fuc(a1-3)]GlcNAc
# Outline: as §1
# Gal(a1-3)Gal = biological target: Gal(a1-3)Gal
# Outline: as §1
# [19] = biological target: Gal(a1-3)Gal(b1-3)GlcNAc(b1-2)Man(a1-3)[Gal(a1-3)Gal(b1-3)GlcNAc(b1-2)Man(a1-6)]Man(b1-4)GlcNAc(b1-4)GlcNAc
# Outline: as §1
# [20] = biological target: Gal(a1-4)Gal(b1-4)GlcNAc(b1-2)Man(a1-3)[Gal(a1-4)Gal(b1-4)GlcNAc(b1-2)Man(a1-6)]Man(b1-4)GlcNAc(b1-4)GlcNAc
# Outline: as §1
# Gal(b1-2)Gal = biological target: Gal(b1-2)Gal
# Outline: as §1
# [21] = biological target: Gal(b1-3)[GlcNAc(b1-6)]GalNAc
# Outline: as §1
# [22] = biological target: Gal(b1-4)GlcNAc(b1-2)Man(a1-3)Man(b1-4)GlcNAc(b1-4)GlcNAc
# Outline: as §1
# [23] = biological target: Gal(b1-4)GlcNAc(b1-2)Man(a1-3)[Gal(b1-4)GlcNAc(b1-2)Man(a1-6)]Man(b1-4)GlcNAc(b1-4)GlcNAc
# Outline: as §1
# [24] = biological target: Gal(b1-4)GlcNAc(b1-2)Man(a1-3)[GlcNAc(b1-2)Man(a1-6)]Man(b1-4)GlcNAc(b1-4)GlcNAc
# Outline: as §1
# [25] = biological target: Gal(b1-4)GlcNAc(b1-2)Man(a1-3)[Man(a1-6)]Man(b1-4)GlcNAc(b1-4)GlcNAc
# Outline: as §1
# [26] = biological target: Gal(b1-4)GlcNAc(b1-3)GalNAc
# Outline: as §1
# Gal6S(b1-4)GlcNAc6S = biological target: Gal6S(b1-4)GlcNAc6S
# Outline: as §1
# GalNAc(a1-3)Gal = biological target: GalNAc(a1-3)Gal
# Outline: as §1
# [27] = biological target: GlcNAc(a1-4)Gal(b1-3)GlcNAc
# Outline: as §1
# [28] = biological target: GlcNAc(a1-4)Gal(b1-4)GalNAc
# Outline: as §1
# [29] = biological target: GlcNAc(a1-4)Gal(b1-4)GlcNAc
# Outline: as §1
# [30] = biological target: GlcNAc(a1-6)Gal(b1-4)GlcNAc
# Outline: as §1
# [31] = biological target: Man(a1-3)[Man(a1-6)]Man(a1-6)[Man(a1-2)Man(a1-3)]Man(b1-4)GlcNAc(b1-4)GlcNAc
# Outline: as §1
# [32] = biological target: Neu5Ac(a2-3)Gal(b1-4)GlcNAc(b1-6)[Neu5Ac(a2-3)Gal(b1-3)]GalNAc
# Outline: as §1
# [33] = biological target: Neu5Ac(a2-3)Gal(b1-4)[Fuc(a1-3)]GlcNAc(b1-3)GalNAc
# Outline: as §1
# Neu5Ac(a2-3)GalNAc = biological target: Neu5Ac(a2-3)GalNAc
# Outline: as §1
# [34] = biological target: Neu5Ac(a2-6)Gal(b1-4)GlcNAc(b1-3)Gal(b1-4)GlcNAc(b1-3)Gal(b1-4)GlcNAc
# Outline: as §1
# Neu5Ac(b1-6)GalNAc = biological target: Neu5Ac(b1-6)GalNAc
# Outline: as §1
# Neu5Gc(a2-6)GalNAc = biological target: Neu5Gc(a2-6)GalNAc
# Outline: as §1
binder,measurement,setting,value
B1,glycan array binding signal (z-score),[1],-0.074
same,glycan array binding signal (z-score),Fuc(a1-2)Gal(b1-4)Glc,-0.082
same,glycan array binding signal (z-score),Fuc(a1-2)Gal(b1-4)GlcNAc,-0.165
same,glycan array binding signal (z-score),[2],-0.177
same,glycan array binding signal (z-score),Fuc(a1-2)[Gal(a1-3)]Gal,-0.287
same,glycan array binding signal (z-score),[3],-0.303
same,glycan array binding signal (z-score),[4],-0.297
same,glycan array binding signal (z-score),[5],3.91
same,glycan array binding signal (z-score),Fuc(a1-3)GlcNAc,-0.256
same,glycan array binding signal (z-score),[6],-0.246
same,glycan array binding signal (z-score),[7],2.36
same,glycan array binding signal (z-score),Fuc(b1-3)GlcNAc,-0.235
same,glycan array binding signal (z-score),Gal(a1-2)Gal,-0.14
same,glycan array binding signal (z-score),[8],-0.15
same,glycan array binding signal (z-score),[9],-0.197
same,glycan array binding signal (z-score),[10],-0.298
same,glycan array binding signal (z-score),[11],3.86
same,glycan array binding signal (z-score),[12],-0.173
same,glycan array binding signal (z-score),Gal3S(b1-3)GalNAc,-0.146
same,glycan array binding signal (z-score),Gal3S6S(b1-4)GlcNAc6S,-0.248
same,glycan array binding signal (z-score),GalNAc(b1-4)GlcNAc,2.66
same,glycan array binding signal (z-score),Glc(a1-4)Glc,5.49
same,glycan array binding signal (z-score),Glc(b1-4)Glc,-0.27
same,glycan array binding signal (z-score),GlcA(b1-3)Gal,-0.276
same,glycan array binding signal (z-score),[13],-0.092
same,glycan array binding signal (z-score),GlcNAc(b1-3)GalNAc,-0.27
same,glycan array binding signal (z-score),GlcNAc(b1-6)GalNAc,4.28
same,glycan array binding signal (z-score),[14],-0.179
same,glycan array binding signal (z-score),[15],-0.236
same,glycan array binding signal (z-score),[16],-0.244
B2,glycan array binding signal (z-score),[1],6.09
same,glycan array binding signal (z-score),[17],-0.046
same,glycan array binding signal (z-score),[18],0.063
same,glycan array binding signal (z-score),Gal(a1-3)Gal,-0.376
same,glycan array binding signal (z-score),[19],3.16
same,glycan array binding signal (z-score),[20],5.92
same,glycan array binding signal (z-score),Gal(b1-2)Gal,-0.482
same,glycan array binding signal (z-score),[21],-0.033
same,glycan array binding signal (z-score),[22],1.79
same,glycan array binding signal (z-score),[23],0.112
same,glycan array binding signal (z-score),[24],-0.583
same,glycan array binding signal (z-score),[25],11
same,glycan array binding signal (z-score),[26],-0.261
same,glycan array binding signal (z-score),Gal3S(b1-3)GalNAc,-0.341
same,glycan array binding signal (z-score),Gal3S6S(b1-4)GlcNAc6S,3.17
same,glycan array binding signal (z-score),Gal6S(b1-4)GlcNAc6S,0.66
same,glycan array binding signal (z-score),GalNAc(a1-3)Gal,-0.34
same,glycan array binding signal (z-score),[27],-0.516
same,glycan array binding signal (z-score),[28],-0.035
same,glycan array binding signal (z-score),[29],2.86
same,glycan array binding signal (z-score),[30],2.11
same,glycan array binding signal (z-score),[31],0.433
same,glycan array binding signal (z-score),[32],-0.142
same,glycan array binding signal (z-score),[33],2.82
same,glycan array binding signal (z-score),[14],-0.086
same,glycan array binding signal (z-score),Neu5Ac(a2-3)GalNAc,-0.178
same,glycan array binding signal (z-score),[34],-0.43
same,glycan array binding signal (z-score),Neu5Ac(b1-6)GalNAc,-0.392
same,glycan array binding signal (z-score),Neu5Gc(a2-6)GalNAc,-0.297
